# In all, about 16,000 compounds went through this assay and about 5,700 (36%) were called active. Inconclusive results (about 24%) are left out. Some of the results follow. Unmarked numbers belong to inactive results. The call rests on the fitted dose curve; in most records, active means well fitted curve in the direction sought with a large enough effect; inconclusive means small, poorly fitted or top-dose-only effect, or effect the other way; inactive means no such curve, though single readings can be large or run the other way.
# Target: Cytochrome P450 1A2 (Homo sapiens) (UniProt P05177)
# Test: Cytochrome panel assay with activity outcomes
# Settings: recombinant CYP, pro-luciferin dealkylation, luminescence, p450-cyp1a2; series mostly up to 57.1 µM; activity, negative = inhibition: at the top concentration
# On the % scale 0 is the no-effect control and ±100 the full control effect.
# Cytochrome P450 1A2 (Homo sapiens), sequence (P05177 whole entry, looked up): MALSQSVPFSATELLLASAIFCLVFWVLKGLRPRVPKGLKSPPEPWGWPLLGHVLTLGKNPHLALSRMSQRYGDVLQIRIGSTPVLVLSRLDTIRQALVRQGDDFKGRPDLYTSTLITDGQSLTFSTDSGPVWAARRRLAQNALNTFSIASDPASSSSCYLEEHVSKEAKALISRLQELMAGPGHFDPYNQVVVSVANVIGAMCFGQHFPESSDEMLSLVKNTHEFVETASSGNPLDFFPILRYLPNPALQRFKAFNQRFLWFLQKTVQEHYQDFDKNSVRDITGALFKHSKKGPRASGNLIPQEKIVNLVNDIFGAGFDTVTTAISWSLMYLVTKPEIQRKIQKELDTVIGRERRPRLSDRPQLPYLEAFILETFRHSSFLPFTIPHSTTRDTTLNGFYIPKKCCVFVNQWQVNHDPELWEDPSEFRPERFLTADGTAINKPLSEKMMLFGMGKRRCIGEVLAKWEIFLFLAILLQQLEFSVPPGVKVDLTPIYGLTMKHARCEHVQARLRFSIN
SMILES,AC50,"activity, negative = inhibition"
NN=C(N)N,–,-5.67%
COc1ccc2c(c1)CCC1[C@@H]2CCC2(C)[C@@H](NCCCCCCN3C(=O)C=CC3=O)CC[C@@H]12 (some centres undefined),inactive,–
CCOC(=O)c1c(NC(=O)C(c2ccccc2)c2ccccc2)sc2c1C1CCN2CC1,–,-3.75%
COc1ccc2[nH]c3c(c2c1)CCN=C3C,1580 nM (active),–
C(#CCN1CCCC1)CN1CCCC1,–,1.87% [at 25.6 µM]
N[C@H](Cc1ccc2oc3cc(=O)c4ccccc4c-3nc2c1)C(=O)O,1260 nM (active),–
CCN(CC)CCn1ncc2c(N)ncnc21,–,-6.04% [at 11.4 µM]
O=C(O)Cc1cnc[nH]1,–,5.78%
CC[C@]1(C2=NCCN2)Cc2ccccc2O1,–,-6.04%
CN(C)CCCc1cccnc1,–,-10.2% [at 2.29 µM]
Cc1o[nH]c(=O)c1C[C@H](N)C(=O)O,–,-5.8%
O=C1OC(=O)[C@@H]2[C@@H]1[C@@H]1CC[C@H]2O1,–,-1.88%
C[N+](C)(C)CCCCCC[N+](C)(C)C,–,0.308% [at 25.6 µM]
CC(=NCCN1CCOCC1)c1c(O)n(Cc2ccccc2)c(=O)[nH]c1=O,–,-26.8%
COc1ccc2[nH]c3c(c2c1)CCNC3,3160 nM (active),–
c1ccc(CN2CCCC3(CCNCC3)C2)cc1,–,-1.46%
C=CCN1C[C@@H](C)N([C@H](c2ccc(C(=O)N(CC)CC)cc2)c2cccc(OC)c2)C[C@H]1C,–,-7.59%
CCCCCCCCC(=O)NCc1ccc(O)c(OC)c1,12600 nM (active),–
N=C1c2ccccc2CN1NC(=O)c1ccc(Cl)cc1,–,-3.35%
C[As+](C)(c1ccc(Br)c([N+](=O)[O-])c1)c1ccc(Br)c([N+](=O)[O-])c1.O=[N+]([O-])O,–,-12.7% [at 11.4 µM]
N[C@@H](Cc1ccccc1)P(=O)(O)O,–,-13.6% [at 11.4 µM]
C=CCn1c(O)c(C(CC)=NC2CC2)c(=O)[nH]c1=O,708 nM (active),–
CCCN1CCC[C@H](c2cccc(C#N)c2)C1,–,-12.2%
CC(O)(CS(=O)(=O)c1ccccc1)C(=O)Nc1cccc(C(F)(F)F)c1 (centres undefined),–,-24.9%
O=C(C[C@H](c1ccccc1)c1c(O)c2ccccc2oc1=O)c1ccccc1,–,-12.6% [at 2.29 µM]

SMILES,AC50,"activity, negative = inhibition"
CN1CCN(c2ccc([N+](=O)[O-])c(N/N=C3\CN4CCC3CC4)c2)CC1,–,-11.9%
COc1ccc2c3c1O[C@@H]1C(=O)CC[C@@]4(O)[C@@H](C2)N(CC2CC2)CC[C@]314,–,-8.78%
O=C(Nc1cccc(C(F)(F)F)c1)c1cccn(Cc2ccc3c(c2)OC(F)(F)O3)c1=O,3160 nM (active),–
C[C@@]12CC[C@H]3[C@H](CC=C4C[C@@H](O)CC[C@@]43C)[C@@H]1CC[C@@H]2N(CCO)CCO,–,-4.6% [at 11.4 µM]
CCCOc1ccc2[nH]cc(C3=CCNCC3)c2n1,126 nM (active),–
Cc1cc2c(C(F)(F)F)cc(=O)oc2c2c1NCCC2,100 nM (active),–
COc1ccc(C[C@H]2NC[C@H](O)[C@@H]2OC(C)=O)cc1,–,-31.9%
COC1=C[C@H]2C3=C([C@H]2C1=O)[C@H](NC(C)=O)CCc1cc(OC)c(OC)c(OC)c13,–,-7.51% [at 25.6 µM]
C/C(=C\C=C/[C@@H](C)C(=O)O)[C@H]1CN[C@H](C(=O)O)[C@@H]1CC(=O)O,–,-14.8%
O=C1C=CC(=O)c2c1ccc1c2ccc2ccccc21,794 nM (active),–
COc1ccc2c3c([nH]c2c1)C(C)=NCC3,794 nM (active),–
CN(C)CCC(=O)[C@@]1(O)CC[C@H]2[C@H]3CC=C4C[C@@H](O)CC[C@]4(C)[C@H]3CC[C@]21C,–,-5.71% [at 11.4 µM]
S=C(S)N1CCCC1,31600 nM (active),–
O=C(O)c1cc(N=Nc2ccc([As](=O)(O)O)cc2)ccc1O,–,-9.91% [at 11.4 µM]
CCCCc1ccc2nc(NC(=O)OC)[nH]c2c1,501 nM (active),–
Cn1cccc1CNCCc1ccccc1,–,-5.77%
CN(C(=O)Cc1ccc(Cl)c(Cl)c1)[C@@H](CN1CCCC1)c1cccc(OCC(=O)O)c1,–,2.92%
COC(=O)Nc1nc2ccc(Sc3ccccc3)cc2[nH]1,794 nM (active),–
C/C(=C\c1ccc(N(C)C)cc1)[N+](=O)[O-],1410 nM (active),–
CN1CCN(c2cc(N3CCCC3)c([N+](=O)[O-])cc2F)CC1,355 nM (active),–
C=C(C)[C@H]1CN[C@H](C(=O)O)[C@@H]1CC(=O)O,–,6.18%
Cc1ccc(N2C(=O)/C(=C/N3CCN(C(=O)c4ccco4)CC3)C(=O)NC2=S)cc1C,–,-23.4%
Oc1cccc2cccnc12,–,-20% [at 11.4 µM]
C=C(C)[C@H]1CC[C@]2(CO)CC[C@]3(C)[C@@H](CC[C@H]4[C@@]5(C)CC[C@@H](O)C(C)(C)[C@@H]5CC[C@@]43C)[C@H]12,–,-6.53% [at 25.6 µM]
C[C@@H]1O[C@H]1P(=O)(O)O,–,7.68%

SMILES,AC50,"activity, negative = inhibition"
O=C(Cn1ncc2ccsc2c1=O)N1CCC2(CC1)OCCO2,–,-10%
CCCCc1nc2ccccc2c(=O)n1-c1ccc(Cl)cc1[N+](=O)[O-],–,-25.1%
COC(=O)[C@H]1[C@H](c2ccccc2)C(=O)[C@@]2(O)c3ccccc3O[C@@]12c1ccccc1,–,-5.65% [at 11.4 µM]
CNC[C@H](O)c1ccc(O)cc1,–,-7.35% [at 25.6 µM]
CC(C)CN1CC2(CCN(C(=O)Oc3ccccc3)CC2)C1,–,-1.37%
O=c1[nH]c(=O)n(CCc2ccc(F)cc2)c(O)c1C=NCCCN1CCOCC1,–,-8.06%
c1ccc(C[N+]23CN4CN(CN(C4)C2)C3)cc1,–,-10.1% [at 2.29 µM]
C[C@@H]1O[C@H](O[C@@H]2CC[C@@]3(C=O)[C@H]4CC[C@@]5(C)[C@@H](C6=CC(=O)OC6)CC[C@@]5(O)[C@@H]4CC[C@]3(O)C2)C[C@H](O)[C@@H]1O,–,-3.45% [at 25.6 µM]
CCOC(C(=O)OCCCN(CC)CC)(c1ccccc1)c1ccccc1,–,-0.835%
O=c1cccc2n1CC1CNC[C@H]2C1,–,-5.12% [at 25.6 µM]
O=C(O)[C@H]1[O][Sb][O][C@@H](C(=O)O)C1O (some centres undefined),–,-15% [at 2.29 µM]
O[C@H](CN1CC1)[C@@H](O)CN1CC1,–,1.6% [at 11.4 µM]
CN1CC[C@@]2(CCCN(C(=O)c3ccncc3)C2)C1,–,2.09%
CC(C)c1ccc(C(O)(C(=O)O)c2ccc(C(C)C)cc2)cc1,–,-8.75% [at 11.4 µM]
c1ccc2c(c1)Sc1ccccc1N2C[C@H]1CN2CCC1CC2,–,-5.29% [at 11.4 µM]
c1ccc(N2CC[C@@]3(CCCNC3)C2)nc1,–,3.64%
CC(=O)Nc1ccccc1C(=O)OCc1ccc(C(=O)c2ccccc2)cc1,–,-26.4%
CCC12C=CCN3CCC4(c5cc(Br)c(OC)cc5N(C)C4C(O)(C(=O)OC)C1OC(C)=O)C32 (centres undefined),–,-4.2%
COc1cccc2c1[C@H](CO)N1[C@H](C#N)[C@@H]3C[C@H](C(=O)O)[C@@H]([C@@H]1C2)N3C,–,-21% [at 2.29 µM]
N#CCCN,–,-4.42%
CC(C)[C@@]1(NC(=O)[C@@H]2C[C@H]3c4cccc5[nH]cc(c45)C[C@@H]3N(C)C2)O[C@]2(O)[C@H]3CCCN3C(=O)CN2C1=O,inactive,–
Cc1nnc2ccc(-c3cccc(C(F)(F)F)c3)nn12,79.4 nM (active),–
O=C1Nc2ccc(I)cc2/C1=C/c1cc(Br)c(O)c(Br)c1,794 nM (active),–
CC(O)(CS(=O)(=O)c1cccc(C(F)(F)F)c1)C(=O)Nc1cccc(C(F)(F)F)c1 (centres undefined),–,-28.1%
O=C(O)CCCc1ccc(N(CCCl)CCCl)cc1,–,-10.6% [at 25.6 µM]

SMILES,AC50,"activity, negative = inhibition"
CC(NCc1ccc(Cl)cc1)C(O)c1ccccc1 (centres undefined),14100 nM (active),–
O=C(Nc1cccc(F)c1)N1CCC2(CC1)CCN(C(=O)Oc1ccccc1)CC2,–,-13.8%
Cn1cc(C(=O)C(=O)N[C@H]2CN3CCC2CC3)c2ccccc21,15800 nM (active),–
C[C@]12CC[C@@H]3C(=CCc4cc(O)ccc43)[C@@H]1CCC2=O,10000 nM (active),–
CN(C)[C@@H]1C(=O)C(C(N)=O)=C(O)[C@]2(O)C(=O)C3=C(O)c4c(O)cccc4[C@@](C)(O)[C@H]3[C@H](O)[C@@H]12,–,-18.3% [at 25.6 µM]
Clc1cncc(N2CCNCC2)n1,2000 nM (active),–
CC(=O)O[C@H]1CC[C@@]2(C)[C@@H](CC[C@H]3[C@H]2CC(=O)[C@@]2(C)[C@@H]3C[C@H]3CC(C)=CC(=O)[C@H]32)C1,–,-8.97% [at 2.29 µM]
COc1cc(N)c(Cl)cc1C(=O)N[C@@H]1CN2CCC1CC2,–,-16.9%
COc1ccc(C(=O)O[C@H]2CC[C@@]3(C)[C@H]4CC[C@H]5[C@]3(C[C@]3(O)[C@H]6CN7C[C@H](C)CC[C@H]7[C@](C)(O)[C@]6(O)[C@H](O)C[C@]53O)O[C@]24O)cc1OC,–,-20.9% [at 2.29 µM]
c1ccc2c([C@@H]3CCN(CCN4CCOCC4)C3)c[nH]c2c1,–,-9.42% [at 11.4 µM]
[N-]=[N+]=NCC(=O)c1c[nH]c(=O)[nH]c1=O,–,0.0946% [at 2.29 µM]
CC1=NCCc2c1[nH]c1cc(O)ccc21,12600 nM (active),–
CN1[C@@H]2CC[C@H]1CC(NC(=O)c1nn(C)c3ccccc13)C2 (some centres undefined),–,-10.6%
CNCC/C=C\c1cccnc1,–,-18.5%
O=c1oc(Cl)c(Cl)c2ccccc12,1000 nM (active),–
COc1ccc(C(=O)c2c(C)n(CCN3CCOCC3)c3cc(I)ccc23)cc1,15800 nM (active),–
Cc1cc[c]([Sb]2[O][C@H]([C@H](O)[C@H](O)C(=O)O)[C@@H](CO)[O]2)cc1,–,-11.9% [at 11.4 µM]
C=CCN1C(=O)c2ccccc2Sc2ccc(C(=O)N3CCC4(CC3)OCCO4)cc21,–,-5.85%
O=C(O)/C=C\c1ccc[c]([Sb](=[O])([OH])[OH])c1,–,-9.5% [at 2.29 µM]
O=C(c1csnn1)N1CCC2(CC1)CN(Cc1ccncc1)C2,10000 nM (active),–
c1ccc(N2CCCC3(CCNCC3)C2)cc1,–,-16.7%
CC(C)C(=O)CP(=O)(O)O,–,-6.25% [at 11.4 µM]
NCc1cc(=O)[nH]o1,inactive,–
NC(=O)CN1C[C@@H](O)CC1=O,–,4.16%

# Reference: PubChem BioAssay AID1851 (National Center for Advancing Translational Sciences (NCATS), 2009)
